We go through 17 compounds from PubChem BioAssay.

SMILES strings stand for the structures. A number with no mark means an inactive call. How the calls were made is not given here.

This assay deals with Pantothenate synthetase (Mycobacterium tuberculosis (strain ATCC 25618 / H37Rv)) (UniProt P9WIL5). The assay can be described thus: Recombinant Mtb pantothenate synthetase (PanC) inhibitors, coupled enzyme, confirmatory (AID 375).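 Further: 0% = full reaction with vehicle and 100% = no enzyme background.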 Particulars: coupled enzyme assay; at 10 µM, stronger effect = higher value.
Sequence of Pantothenate synthetase (Mycobacterium tuberculosis (strain ATCC 25618 / H37Rv)) (P9WIL5 whole entry, looked up): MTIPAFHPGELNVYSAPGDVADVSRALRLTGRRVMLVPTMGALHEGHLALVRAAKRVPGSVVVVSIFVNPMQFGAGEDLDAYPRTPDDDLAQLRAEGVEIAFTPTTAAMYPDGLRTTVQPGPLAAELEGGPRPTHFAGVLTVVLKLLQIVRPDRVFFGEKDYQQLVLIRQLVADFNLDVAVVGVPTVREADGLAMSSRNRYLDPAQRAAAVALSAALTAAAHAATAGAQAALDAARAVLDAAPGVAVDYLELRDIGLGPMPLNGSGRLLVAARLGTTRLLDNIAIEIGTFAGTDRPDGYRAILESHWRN
Take `Cc1cn(C2CC3OCC3O2)c(=O)[nH]c1=O` (configuration not stated): the inhibition is 0%. For `O=[N+]([O-])c1cccc2cn[nH]c12` the value was 0%. As for `COc1ccccc1CN1C(=O)CCC1(C)C(=O)NC1CCCCCC1` (configuration not stated), the figure is 8%; as for `O=C(O)c1ccc(-c2ccc(O)c(F)c2)cc1`, 1%. As for `Cc1cccc2sc(NC(=O)CN(C)S(=O)(=O)c3cccs3)nc12`, the figure is 2%. In the case of `CNS(=O)(=O)c1cccc(C(=O)OCC(=O)c2cc(C)n(-c3ccc4c(c3)OCO4)c2C)c1`, the inhibition was 0%.

On to `CCOc1ccc(NC(=O)CN(C)CC(=O)NC2CCCc3ccccc32)cc1OCC` (configuration not stated), for which the inhibition was 7%.

For `CCOC(=O)c1c(-c2ccc(C)o2)csc1NC(=O)CN1CCN(CC)CC1`, the inhibition is 0%. For `Cc1cc(C(F)F)n2ncc(C(=O)NC3CCCCCC3)c2n1` the value was 0%; for `CCCn1c(=O)[nH]c(=O)c2[nH]cnc21`, 0%; for `CC1=C(C(=O)OC2CCCCC2)C(c2ccc(C)o2)C2=C(CC(C)(C)CC2=O)N1` (configuration not stated), 0%.

As to `Cc1oc2c(CN3CCOCC3)c(O)ccc2c(=O)c1-c1ccc(Br)cc1`, the inhibition was 0%. For `COc1ccccc1NC(=O)C(C)NS(=O)(=O)c1ccc(F)cc1` (configuration not stated) the value was 0%; for `O=C(c1ccc(CSCc2ccccc2F)o1)N1CCN(c2ccc(N3CCOCC3)nn2)CC1`, 0%; for `CC(NS(=O)(=O)c1ccccc1)C(c1cccs1)N1CCN(C)CC1` (configuration not stated), 4%. With `CC(=O)Nc1ccc(NC(=O)Cn2cnc3c(cnn3C(C)(C)C)c2=O)cc1`, the inhibition is 3%.

Turning to `CN(C)c1ccnc(NCc2ccccc2)c1C#N`, the inhibition was 0%.
